Most compounds without a hit are left out; they make up all but 2.3% or so of the library.
Kir21 block = inhibitors of mouse Kir2.1 inward-rectifier potassium channel; HEK293-Kir2.1, FluxOR thallium flux fluorescence; active compounds read low; B-score at 10 µM; 310,000 compounds, 0.85% hits;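 active = fluorescence ratio B-score at or below minus 3 SD of library scores, with starting-brightness B-score within 2 SD, cut at about -4.2 in these data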;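 note: channel flux triggered by added potassium and thallium sulfate stimulus; B-score of peak minus minimum fluorescence over baseline after thallium stimulus; more negative B-score means stronger Kir2.1 block with less thallium influx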
FID counter = compounds displacing fluorescent DNA intercalator, primary screen, artefact control for HCV NS3 helicase inhibitor project, biochemical, FID fluorescence. DNA fluorescent intercalator displacement. inhibition, % at 7.9 µM. 290,000 compounds, 0.17% hits. AID 1845, 2009; in the data active = inhibition above about 37%;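 note: 0% = vehicle and 100% = reference compound; higher means more ethidium bromide displaced from hairpin DNA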
Rce1 inhib = yeast Rce1p protease inhibitors, primary screen, biochemical, fluorescence, cell-free homogeneous; CAAX prenyl protease 2 (Saccharomyces cerevisiae (strain ATCC 204508 / S288c)), Q03530; yeast membranes, quenched prenylated peptide cleavage fluorescence; calls only; 290,000 compounds, 0.27% hits;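 active = fall in fluorescence gain of 50% or more versus controls, with final raw signal at or below 3038400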;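 note: plate controls were neutral control wells for no effect and wells lacking membranes for full effect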
Target sequence (Q03530 whole entry, looked up): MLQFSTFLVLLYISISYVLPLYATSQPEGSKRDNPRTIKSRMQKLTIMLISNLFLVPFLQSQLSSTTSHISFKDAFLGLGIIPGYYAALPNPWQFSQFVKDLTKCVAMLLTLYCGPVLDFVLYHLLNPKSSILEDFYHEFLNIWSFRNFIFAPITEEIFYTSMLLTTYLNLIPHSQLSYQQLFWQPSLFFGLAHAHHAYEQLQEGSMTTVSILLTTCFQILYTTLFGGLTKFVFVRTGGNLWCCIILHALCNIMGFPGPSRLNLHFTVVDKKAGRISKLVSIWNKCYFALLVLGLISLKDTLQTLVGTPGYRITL
PfM18AAP inh = PfM18AAP inhibitors, malaria aminopeptidase, primary screen, biochemical, QFRET, recombinant enzyme | H-Glu-NHMec fluorogenic cleavage | inhibition, % at 7.35 µM | 290,000 compounds, 1.2% hits;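 active = inhibition above the campaign mean inhibition over all tested compounds plus 3 SD, cut at about 28% in these data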;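 note: 0% = plate median of test compound wells and 100% = 2 mM ZnCl2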
Starred values were filed as active, the others as inactive; i = inactive; / = no result given; + = active, no number.

SMILES | Kir21 block | FID counter | Rce1 inhib | PfM18AAP inh
CCc1nc2ccccc2n1CCc1ccccc1 | -2.7 | 2 | i | 1
CCc1ccc(O)c(N=Cc2ccccc2O)c1 | -1.1 | -6 | i | 24
Cc1cccc(OCCN2C(=O)C(=O)c3cc(C)ccc32)c1 | -0.27 | -7 | + | 28
S=C(Nc1ccccc1)Nc1ccc(OCc2ccc(Cl)cc2Cl)cc1 | -1.5 | -1 | i | 0
O=C(NCc1ccccc1)c1ccc(NC(=O)c2ccccc2F)cc1 | 0.53 | -15 | i | -4
CS(=O)(=O)c1ccc(C(=O)OCC(=O)N(CCc2ccccc2)Cc2ccccc2)cc1 | -0.16 | / | + | /
CC1CCN(CCc2nc3cc(NC(=O)COc4ccc(Cl)cc4)ccc3n2C)CC1 | -1.2 | 20 | i | 3
Cc1cccc2cc(-c3nc4ccc(C(=O)O)cc4[nH]3)c(=O)oc12 | 0.16 | -19 | i | 2
O=C(O/N=C\c1ccc(N2CCCCC2)c([N+](=O)[O-])c1)c1cccc(C(F)(F)F)c1 | -1.5 | -3 | + | -1
CSc1ccccc1C(=O)NC1CCSc2ccccc21 (configuration not stated) | -1.4 | -15 | / | -2
CC1CCN(c2nc(CN3CCCCC3)nc3scc(-c4ccccc4)c23)CC1 | -7.6* | 7 | i | 4
CCNc1nc(SCC(N)=O)nc2sc3c(c12)CCN(C)C3 | -0.79 | 1 | i | 29*
Brc1ccc(OCCOCCOc2cccc3cccnc23)cc1 | -2.2 | -18 | i | 2
Oc1ccc(/C=N/Nc2cc(N3CCOCC3)nc(N3CCOCC3)n2)cc1O | 0.7 | -29 | i | 56*
C(=N\Nc1nc2ccccc2[nH]1)/c1cccs1 | 1.1 | -1 | i | 14
Brc1ccccc1OCCNCc1ccccc1 | -1.3 | 14 | i | 3
Cc1ccc(Oc2coc3cc(OC(=O)c4cccs4)ccc3c2=O)cc1 | -0.77 | -7 | i | -13
Cc1[nH]n(-c2ccccc2)c(=S)c1C=Nc1cccc([N+](=O)[O-])c1 | 1.2 | -5 | i | 50*
CC1CCCC(NC(=O)CSc2ccc(F)cc2)C1C (configuration not stated) | -0.9 | -13 | i | 2
COc1ccc(C2c3sc(=O)[nH]c3SC3C(=O)N(c4ccccc4)C(=O)C32)cc1 (configuration not stated) | 0.06 | -9 | i | 22
CC(NCCS(=O)(=O)c1ccc(Cl)cc1)c1cccc(Cl)c1 (configuration not stated) | -13* | -9 | i | 5
Cc1c(Cc2ccccc2)c(=O)oc2cc(O)cc(O)c12 | -5.3* | 2 | i | 7
O=c1[nH][nH]c(=S)n1C1CCCCC1 | 1.2 | -14 | i | 58*
Cc1cccnc1CCNC(=O)c1ccc(OC2CCN(Cc3ccccn3)CC2)cc1 | -1.1 | 0 | / | 0
CCOc1ccccc1NC(=O)CN(c1ccc(OC)cc1)S(=O)(=O)c1c(C)[nH]c(=O)[nH]c1=O | 1.2 | -38 | i | -1
SMILES | Kir21 block | FID counter | Rce1 inhib | PfM18AAP inh
Cc1cc(Cl)ccc1OCC(=O)Nc1ccccc1C(=O)N1CCOCC1 | -4.5* | -25 | i | 0
COc1ccccc1OCCNC1CCCC1 | -0.13 | 4 | i | -5
Cn1c(-c2ccccc2)cnc1SCC(=O)N1CCCc2ccccc21 | -7.5* | -30 | i | 3
c1n[nH]c(NC2=NCCC2)n1 | 0.69 | -3 | / | 4
O=C(NCCc1ccccc1F)N[C@@H](Cc1ccccc1)C(=O)O | 0.67 | -10 | i | 1
CC1CN(c2ccc([N+](=O)[O-])c(NCCOc3ccc(Cl)cc3)c2)CC(C)N1 (configuration not stated) | -8* | 32 | i | 3
O=S(=O)(Cc1cc(Sc2ccc(Cl)cc2)nc(-c2ccccc2)n1)c1ccccc1 | 1.6 | 3 | i | 2
CC(C)Sc1nc2c(c(=O)[nH]c(=O)n2C)n1Cc1ccc(Cl)cc1 | -0.01 | -6 | i | 4
COc1ccc(CCn2c(=N)c(C(=O)NCCN3CCOCC3)cc3c(=O)n4cccc(C)c4nc32)cc1OC | 0.83 | 56* | i | 0
NC(CCCCc1ccccc1)c1cccc2ccccc12 (configuration not stated) | -11* | / | i | /
O=C1c2c(O)cc(O)cc2O[C@H](c2ccc(O)c(O)c2)[C@@H]1O | 0.55 | 1 | i | 82*
CCOC(=O)c1cnc2c(ccc3ccccc32)c1NCCCN(C)C | 0.53 | 81* | i | -1
O=C(NCCCn1cccn1)C1CCC(=O)N(CCc2ccccc2)C1 (configuration not stated) | 0.08 | -10 | i | 2
CCCn1c2c(c(=N)c3c1CCC3)CCC2 | -0.22 | 0 | i | -5
CC1CCN(CCCCOc2ccccc2-c2ccccc2)CC1 | -9.7* | 15 | i | -12
Cc1ccc(NC(=S)N(CCCN(C)C)Cc2cc3cc4c(cc3[nH]c2=O)OCO4)c(C)c1 | -0.01 | 44* | i | 5
CC(C)(CCC(=S)N1CCOCC1)C1CCCCC1 | 0.1 | -24 | / | 30*
CC1CCCC2(C1)NC(=S)N(c1ccccc1)N2 (configuration not stated) | -0.03 | 4 | i | 6
O=C(COc1cccc2ccccc12)NNC(=O)Nc1ccccc1 | -1.2 | -3 | i | 1
COc1ccccc1N1CCN(S(=O)(=O)CCNC(=O)C23CC4CC(CC(C4)C2)C3)CC1 | -0.13 | -58 | i | -3
Cc1c2c(n3c(nc4ccccc43)c1C#N)N(CCCN(C)C)CC2 | -2.9 | 15 | + | 6
COc1ccc(/C=C/C(=O)N2CCN(c3ccccn3)CC2)c(OC)c1OC | 2.6 | -31 | i | 1
CCN(CC)c1ccc(N=Nc2ncn[nH]2)cc1 | 0.46 | -8 | i | 30*
C=CCn1c(SC/C=C/c2ccccc2)nnc1-c1sc(N)nc1C | -5.7* | -32 | i | -10
CC1CCC(C(C)C)C(OC(=O)CSc2nnc(N)s2)C1 (configuration not stated) | -4.2* | -29 | i | 0
COc1ccc2c(c1)CC/C(=C\Nc1ccc3c(c1)OCO3)C2=O | -0.99 | 4 | / | -30
COc1ccc(CC2(C)OC(c3ccc(C)c([N+](=O)[O-])c3)=NN2C(C)=O)cc1 (configuration not stated) | -2.1 | -23 | i | -4
